{"source": "paper PMC4336329", "about": "(PLoS ONE, 2015)", "note": "Screen size: about 310,000 compounds; about 14,000 (4.5%) showed an effect of 50% or more. Effects have a minus sign here. This excerpt belongs to a sample that is enriched for strong results.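 Further: peak tail current of the secondary pulse compared with the same well before compound.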"}
{"target": "human ether-à-go-go-related gene (hERG) potassium channel (human, UniProt Q12809)", "sequence (Q12809 whole entry, looked up)": "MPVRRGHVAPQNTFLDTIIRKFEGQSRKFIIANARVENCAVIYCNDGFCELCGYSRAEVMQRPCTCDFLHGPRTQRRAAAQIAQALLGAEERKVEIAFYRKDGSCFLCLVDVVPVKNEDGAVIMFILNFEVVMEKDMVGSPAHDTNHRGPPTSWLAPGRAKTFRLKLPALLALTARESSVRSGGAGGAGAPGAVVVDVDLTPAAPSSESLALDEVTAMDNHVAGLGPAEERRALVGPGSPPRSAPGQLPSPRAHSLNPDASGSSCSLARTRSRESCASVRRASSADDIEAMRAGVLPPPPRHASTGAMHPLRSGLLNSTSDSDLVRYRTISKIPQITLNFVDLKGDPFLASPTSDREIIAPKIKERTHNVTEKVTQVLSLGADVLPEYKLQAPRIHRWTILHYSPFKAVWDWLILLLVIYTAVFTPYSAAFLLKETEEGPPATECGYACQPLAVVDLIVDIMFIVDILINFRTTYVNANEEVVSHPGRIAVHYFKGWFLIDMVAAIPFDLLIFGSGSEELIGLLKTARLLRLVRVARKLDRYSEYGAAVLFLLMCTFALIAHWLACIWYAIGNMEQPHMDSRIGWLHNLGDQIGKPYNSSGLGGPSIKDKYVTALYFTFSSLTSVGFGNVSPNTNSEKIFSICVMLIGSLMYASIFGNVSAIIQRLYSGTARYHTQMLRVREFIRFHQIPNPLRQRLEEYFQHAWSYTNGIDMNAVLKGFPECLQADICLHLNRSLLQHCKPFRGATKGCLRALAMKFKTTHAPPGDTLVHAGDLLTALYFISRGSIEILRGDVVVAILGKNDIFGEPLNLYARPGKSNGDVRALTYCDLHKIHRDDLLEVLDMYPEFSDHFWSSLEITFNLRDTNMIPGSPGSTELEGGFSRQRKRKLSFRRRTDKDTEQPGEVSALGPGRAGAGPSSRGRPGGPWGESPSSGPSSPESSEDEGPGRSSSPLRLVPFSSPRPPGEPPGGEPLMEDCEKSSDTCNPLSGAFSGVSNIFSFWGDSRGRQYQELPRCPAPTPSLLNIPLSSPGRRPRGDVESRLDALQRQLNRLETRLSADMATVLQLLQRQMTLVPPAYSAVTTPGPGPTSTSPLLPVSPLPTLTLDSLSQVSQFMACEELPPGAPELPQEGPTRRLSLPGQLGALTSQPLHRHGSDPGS", "assay": "primary screen, population patch clamp on CHO cells stably expressing hERG; higher = less effect of the substance", "units": {"hERG current change (%, negative = inhibition) at 10uM": "%"}}
{"smiles": "CN(CC(=O)Nc1c(Cl)cccc1Cl)C(=O)C1CCN(C(=O)Nc2ccccc2)CC1", "hERG current change (%, negative = inhibition) at 10uM": 11.5}
{"smiles": "Cc1cccc(-c2ncc(CN3CCN(CC(C)C)C(CCO)C3)cn2)c1", "note": "(stereo not shown)", "hERG current change (%, negative = inhibition) at 10uM": -47.9}
{"smiles": "C=CC(C)(C)c1[nH]cnc1/C=C1\\NC(=O)C(C(C)C)NC1=O", "note": "(stereo not shown)", "hERG current change (%, negative = inhibition) at 10uM": 3.54}
{"smiles": "CN(C)S(=O)(=O)c1ccc(NC(=O)c2ccc(Br)o2)cc1", "hERG current change (%, negative = inhibition) at 10uM": -9.84}
{"smiles": "COc1ccc(/C=N/NC(=O)c2ccccc2)cc1CN1CCN(c2ccc(F)cc2)CC1", "hERG current change (%, negative = inhibition) at 10uM": -74.5}
{"smiles": "O=[N+]([O-])c1ccc(N=Nc2ccc(O)cc2O)cc1", "hERG current change (%, negative = inhibition) at 10uM": 28.4}
{"smiles": "O=C(CCl)N=c1sccn1Cc1ccccc1Cl", "hERG current change (%, negative = inhibition) at 10uM": -5.61}
{"smiles": "Br.COc1ccc(/C=N/N(C)C2=NCCN2)c(OC)c1OC", "hERG current change (%, negative = inhibition) at 10uM": 5.63}
{"smiles": "CC(C)CCCN1C(Nc2ccccc2)=NC[C@@H]1CC(C)C", "hERG current change (%, negative = inhibition) at 10uM": -60.1}
{"smiles": "Cc1cc(C)c2nc(N3CCC(C(=O)NCCN4CCOCC4)CC3)sc2c1", "hERG current change (%, negative = inhibition) at 10uM": -10.5}
{"smiles": "CC(=O)c1ccc(N2CCN(C(=O)Nc3ccc(C)cc3)CC2)cc1", "hERG current change (%, negative = inhibition) at 10uM": -4.03}
{"smiles": "COc1cccc(OC)c1C(=O)Nc1cccc(-n2cnnn2)c1", "hERG current change (%, negative = inhibition) at 10uM": 15.7}
{"smiles": "CC(/C=C/c1ccccc1)=N/NC(=O)c1cc([N+](=O)[O-])cc([N+](=O)[O-])c1", "hERG current change (%, negative = inhibition) at 10uM": 8}
{"smiles": "COc1cc(NC(=O)NNC(=O)c2cc3occc3n2C)cc(OC)c1OC", "hERG current change (%, negative = inhibition) at 10uM": 26.1}
{"smiles": "Cc1ccccc1OCCOc1cccc(/C=N/NC(=O)Cc2nnc(N)s2)c1", "hERG current change (%, negative = inhibition) at 10uM": 14.2}
{"smiles": "COc1ccc(N2CCN(C(=O)c3cn(Cc4ccccc4)nc3-c3cccnc3)CC2)cc1", "hERG current change (%, negative = inhibition) at 10uM": -33.3}
{"smiles": "CC(C)(C)OC(=O)N1CCC(CC2CC(c3ccccc3)=NO2)(C(=O)O)CC1", "note": "(stereo not shown)", "hERG current change (%, negative = inhibition) at 10uM": 14.7}
{"smiles": "CCn1nc(C(=O)Nc2cccc(S(=O)(=O)N3CCCC3)c2)c2ccccc2c1=O", "hERG current change (%, negative = inhibition) at 10uM": -22.3}
{"smiles": "Cc1cc(C)n(-c2cc(N3CCN(S(=O)(=O)c4ccc5ccccc5c4)CC3)ccc2[N+](=O)[O-])n1", "hERG current change (%, negative = inhibition) at 10uM": -1.13}
{"smiles": "Cn1c(Cn2c(=O)sc3ccccc32)nnc1SCc1cccc(F)c1", "hERG current change (%, negative = inhibition) at 10uM": -11.6}
{"smiles": "O=C(Nc1cccc(C(F)(F)F)c1)NC1CCN(S(=O)(=O)c2ccc(F)cc2)CC1", "hERG current change (%, negative = inhibition) at 10uM": 12.2}
{"smiles": "COc1ccc(S(=O)(=O)N2CCN(C(=O)c3ccc([N+](=O)[O-])o3)CC2)cc1", "hERG current change (%, negative = inhibition) at 10uM": -51.3}
{"smiles": "COCCOC(=O)c1c(N)n(CCCN2CCOCC2)c2nc3ccccc3nc12", "hERG current change (%, negative = inhibition) at 10uM": -53.3}
{"smiles": "O=C(OCCN1CCCCC1)c1ccc(O)cc1", "hERG current change (%, negative = inhibition) at 10uM": -35.4}
{"smiles": "CSc1nc(NCc2ccco2)c2ccccc2n1", "hERG current change (%, negative = inhibition) at 10uM": 2.5}
